The text below walks through data of PubChem BioAssay.

A short description of test [1]: compounds binding Alexa647 anti-His antibody – biochemical, small-molecule microarray, 635 nm fluorescence, artefact control for SMM control protein annotation, primary screen (AID 1128).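 Further: score merges feature fluorescence with signal-to-noise for each printed compound spot.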 To be noted: higher = more signal.
The test system of test [2] is Human papillomavirus type 1a E7 protein (residues 1-88). Kind of test: HPV1a E7 small-molecule binders, primary screen, biochemical, small-molecule microarray, residues 1-88, 635 nm (AID 1129). The note with it: small-molecule microarray binding, fluorescence 635 nm; higher = more signal.
The target of test [3] is Focal adhesion kinase 1 (Homo sapiens) (UniProt Q05397). Kind of test: PTK2 protein binding on printed compound slides – biochemical, small-molecule microarray, 635/667 nm fluorescence, BSA, DTT, primary screen (AID 1130).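 Further: composite of spot emission at 667 nm and signal to noise over triplicate slides.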 To be noted: 635 nm fluorescence, higher = more signal.
In test [4] the test system is Fibrinogen (Alexa647-labelled). Briefly: Alexa647-fibrinogen binding to printed small molecules – biochemical, small-molecule microarray, 635/667 nm fluorescence, artefact control for SMM control-protein annotation, profiling panel (AID 1131).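 Further: z-score merges 667 nm fluorescence with per-spot signal-to-noise over triplicate slides.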 To be noted: fibrinogen-A647 binding fluorescence, higher = more signal.
The target of test [5] is Follistatin (Homo sapiens) (UniProt P19883). Kind of test: FST protein binding to printed compounds – biochemical, small-molecule microarray, 635/667 nm fluorescence, primary screen (AID 1132). To be noted: 635 nm fluorescence, higher = more signal.
In test [6] the target is Fibroblast growth factor 2 (Homo sapiens) (UniProt P09038). Briefly: basic fibroblast growth factor binding to printed compounds – biochemical, small-molecule microarray, 635/667 nm fluorescence, primary screen (AID 1133). The note with it: FGF2, fluorescence 635/667, higher = more signal.
Test [7] is described as follows: JC-1 mitochondrial potential readout, lung cancer cells – cell-based, A549, JC-1 fluorescence, basal, 24 h, 100 nL, profiling panel (AID 1138).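 Further: A549 lung adenocarcinoma cells under basal conditions with no added stimulus; test concentration not given here.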 To be noted: higher = more signal.
For test [8], the system named is Lefty1. Kind of test: Lefty1 protein binding to printed compounds – biochemical, small-molecule microarray, 635/667 nm fluorescence, primary screen (AID 1139). To be noted: fluorescence 635/667, higher = more signal.
Test [9] relates to wheat germ agglutinin (Triticum aestivum), Alexa647-labelled. Briefly: Alexa647-WGA lectin binding to printed small molecules – biochemical, small-molecule microarray, 635/667 nm fluorescence, artefact control for SMM control-protein annotation, profiling panel (AID 1140).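 Further: score merges 667 nm feature emission with signal to noise over triplicate slides.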 The note with it: WGA-A647 binding, 635 nm fluorescence, higher = more signal.
In test [10] the target is Luciferin 4-monooxygenase (Photinus pyralis) (UniProt P08659). Briefly: inhibition of purified Photinus pyralis luciferase – biochemical, luminescence, purified enzyme, 2006 set, primary screen (AID 1141).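 Further: cell-free assay with purified firefly luciferase at 100 ng per well in PBS; test concentration not given here.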 To be noted: purified firefly luciferase, SteadyGlo luminescence, 30 min; higher = more signal, called active from +8 up or from −8 down.

Active and inactive are the calls of the source.

Chain of Fibroblast growth factor 2 (Homo sapiens) (P09038 whole entry, looked up): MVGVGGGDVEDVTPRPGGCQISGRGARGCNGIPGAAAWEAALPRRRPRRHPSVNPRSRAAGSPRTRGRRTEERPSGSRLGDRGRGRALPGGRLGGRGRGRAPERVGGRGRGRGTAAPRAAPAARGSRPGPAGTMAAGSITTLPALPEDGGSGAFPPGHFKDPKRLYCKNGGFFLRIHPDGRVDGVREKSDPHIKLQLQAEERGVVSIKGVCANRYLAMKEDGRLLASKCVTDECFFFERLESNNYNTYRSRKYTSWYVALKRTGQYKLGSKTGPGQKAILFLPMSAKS
Chain of Follistatin (Homo sapiens) (P19883 whole entry, looked up): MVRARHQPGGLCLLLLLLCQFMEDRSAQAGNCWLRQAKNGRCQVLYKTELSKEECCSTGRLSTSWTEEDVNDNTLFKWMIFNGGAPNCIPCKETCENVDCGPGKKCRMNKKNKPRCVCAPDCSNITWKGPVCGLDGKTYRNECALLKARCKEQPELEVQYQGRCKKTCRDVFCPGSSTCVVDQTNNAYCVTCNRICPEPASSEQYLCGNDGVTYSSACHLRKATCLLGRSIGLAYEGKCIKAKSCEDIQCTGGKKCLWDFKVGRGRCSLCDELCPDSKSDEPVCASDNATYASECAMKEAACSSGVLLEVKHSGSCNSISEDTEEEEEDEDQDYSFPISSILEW
Chain of Focal adhesion kinase 1 (Homo sapiens) (Q05397 whole entry, looked up): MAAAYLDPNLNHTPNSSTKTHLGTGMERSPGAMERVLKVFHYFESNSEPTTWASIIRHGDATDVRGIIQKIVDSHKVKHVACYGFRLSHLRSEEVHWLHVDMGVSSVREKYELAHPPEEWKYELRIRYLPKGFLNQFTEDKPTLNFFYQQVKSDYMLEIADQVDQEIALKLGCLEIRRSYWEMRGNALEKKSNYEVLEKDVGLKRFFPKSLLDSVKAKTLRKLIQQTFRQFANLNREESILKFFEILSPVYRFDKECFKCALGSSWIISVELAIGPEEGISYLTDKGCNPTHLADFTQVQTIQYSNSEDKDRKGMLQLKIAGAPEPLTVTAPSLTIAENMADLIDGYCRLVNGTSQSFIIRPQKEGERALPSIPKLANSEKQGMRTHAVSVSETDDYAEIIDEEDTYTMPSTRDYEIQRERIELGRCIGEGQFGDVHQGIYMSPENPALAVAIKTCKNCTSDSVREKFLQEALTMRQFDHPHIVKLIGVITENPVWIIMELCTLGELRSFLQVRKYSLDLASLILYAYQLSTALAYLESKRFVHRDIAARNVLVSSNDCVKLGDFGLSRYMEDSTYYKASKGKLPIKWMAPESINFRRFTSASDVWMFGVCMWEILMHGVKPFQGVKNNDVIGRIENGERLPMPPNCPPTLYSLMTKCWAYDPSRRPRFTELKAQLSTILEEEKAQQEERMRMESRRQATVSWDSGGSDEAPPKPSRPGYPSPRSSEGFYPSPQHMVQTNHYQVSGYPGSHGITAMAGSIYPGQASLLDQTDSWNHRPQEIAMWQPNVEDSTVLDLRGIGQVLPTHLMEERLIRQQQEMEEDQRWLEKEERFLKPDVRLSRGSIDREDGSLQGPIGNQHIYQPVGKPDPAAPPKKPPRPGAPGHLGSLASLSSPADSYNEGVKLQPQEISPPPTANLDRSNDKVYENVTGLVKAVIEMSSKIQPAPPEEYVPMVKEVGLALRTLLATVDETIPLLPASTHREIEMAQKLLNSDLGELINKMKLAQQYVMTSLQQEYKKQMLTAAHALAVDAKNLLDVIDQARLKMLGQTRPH
Chain of Luciferin 4-monooxygenase (Photinus pyralis) (P08659 whole entry, looked up): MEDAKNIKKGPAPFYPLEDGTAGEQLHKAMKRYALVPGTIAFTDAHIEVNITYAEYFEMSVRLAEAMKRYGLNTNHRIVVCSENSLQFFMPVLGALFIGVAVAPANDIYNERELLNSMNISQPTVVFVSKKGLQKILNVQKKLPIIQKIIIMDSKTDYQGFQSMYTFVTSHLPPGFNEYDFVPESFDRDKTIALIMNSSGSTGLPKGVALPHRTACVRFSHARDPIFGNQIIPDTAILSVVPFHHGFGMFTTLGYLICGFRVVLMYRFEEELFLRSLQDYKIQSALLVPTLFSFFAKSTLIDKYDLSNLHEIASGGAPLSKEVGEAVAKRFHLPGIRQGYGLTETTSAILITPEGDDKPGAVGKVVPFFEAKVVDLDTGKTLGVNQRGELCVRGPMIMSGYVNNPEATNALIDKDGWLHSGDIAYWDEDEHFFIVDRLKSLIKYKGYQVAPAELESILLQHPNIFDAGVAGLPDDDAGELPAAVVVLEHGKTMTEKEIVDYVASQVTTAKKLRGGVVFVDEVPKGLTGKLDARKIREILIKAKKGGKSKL

As for `CC(=O)OC[C@H]1O[C@H](CCON=C2[C@H]3CCn4c(=O)n(-c5ccccc5)c(=O)n4[C@H]3[C@H](O)[C@@H]3O[C@H]23)C=C[C@@H]1OC(C)=O`, the composite z-score in test [1] is -0.405; in test [2] it was -0.169; in [3], -0.749; in [4] it was 0.366; in test [5], 0.334; in [6], 0.594. Besides, the results for the composite z-score in test [8] and in test [9] were 0.397 and -0.0229, respectively. Besides, the z-score in [7] is -0.297; in [10], 0.416 (inactive).

As to `Cc1ccc(S(=O)(=O)N[C@H]2COC(=O)CC=C[C@@H](C)COC(=O)CC=C[C@@H]2C)cc1`, the composite z-score was -0.142 in test [1]; -0.408 in test [2]; 0.309 in test [3]; -1.08 in test [4]; 1.42 in [5]; 1.4 in test [6]. For the same compound, the composite z-score in test [8] was 1.23; in [9] it was -0.678. Also, the z-score is 0.447 in [7] and -0.268 (inactive) in [10].

As to `COC(=O)CC=C[C@@H](C)[C@@H](C=NOC(C)CN1CCCc2nc(C)c(C)cc21)OC` (stereo not given in full), the composite z-score was found to be 0.333 in test [1]; 0.464 in test [2]; 0.0673 in test [3]; 0.233 in test [4]; 0.6 in [5]; 0.604 in [6]. In addition, the composite z-score in test [8] was 0.677; in [9] it was -0.0665. The z-score was -0.27 in test [7] and 0.423 (inactive) in test [10].

For `CO[C@@H]1COC(=O)[C@@H]2CCCN2C(=O)[C@@H](C)COC(=O)CC=C[C@H]1C`, the composite z-score in [1] was 0.408; in test [2] it was 0.923; in [3], -0.194; in test [4], 0.527; in test [5], 0.365; in test [6] it was 1.51. In addition, the results for the composite z-score in test [8] and in test [9] were 1.01 and -0.0639, respectively. Besides, the z-score in test [7] is -0.84; in [10], 1.48 (inactive).

For the compound `CO[C@@H]1COC(=O)[C@@H](C)NC(=O)CC=C[C@@H](C)[C@H](NS(=O)(=O)c2ccc(C)cc2)COC(=O)[C@H](C)NC(=O)CC=C[C@H]1C`, the composite z-score was -0.0135 in test [1]; -0.693 in [2]; -0.0691 in [3]; -0.965 in test [4]; 0.848 in test [5]; 0.0303 in [6]. In addition, the composite z-score in test [8] was 0.895; in test [9] it was -0.694. The z-score is 1.07 in test [7] and -1.15 (inactive) in test [10].

On to `COc1ccc(O[C@@H]2[C@H](O)CO[C@H]2C=Cc2ccccc2)cc1`, for which the composite z-score in [1] was 0.326; in test [2], -0.437; in test [3], 0.051; in test [4], 0.173; in test [5], -0.117; in test [6] it was 0.117. Moreover, the figures for the composite z-score in test [8] and in test [9] were -0.208 and 0.0385, respectively. The z-score in test [7] is 1.66; in test [10] it was -1.69 (inactive).

Turning to `CCOC(=O)NN=C1C[C@@H](O)[C@@H](O)[C@@H]2[C@@H]3C(=O)N(Cc4ccc5c(c4)OCO5)C(=O)[C@@H]3CC[C@H]12`, the composite z-score was -0.0164 in test [1]; 0.117 in test [2]; -0.243 in test [3]; 0.785 in test [4]; -0.176 in test [5]; -0.289 in [6]. Further, the composite z-score in [8] was determined as 0.285; in [9], 0.559. Also, the z-score in test [7] is 0.0318; in [10], 1.12 (inactive).

Turning to `COc1cc(O)c(C(=O)C=Cc2ccc3c(c2)OCO3)c(OC)c1`, the composite z-score in [1] is -0.132; in test [2], -1.44; in test [3], 0.0276; in test [4], 0.0337; in test [5], 0.4; in [6] it was -0.19. The composite z-score turned out to be 0.707 in test [8] and 0.393 in test [9]. For the same compound, the values for the z-score in test [7] and in test [10] were 0.209 and -5.1 (inactive), respectively.

Regarding `CC(C)(C)N1C(=O)[C@H]2[C@H]3[C@H](O)[C@H](O)CC(=NOCc4ccccc4)[C@H]3CC[C@H]2C1=O`, the composite z-score was 0.102 in test [1]; 0.0128 in [2]; -0.103 in test [3]; 0.451 in test [4]; -0.829 in [5]; -0.34 in [6]. The composite z-score in test [8] was -0.484; in [9], 0.877. Also, the figures for the z-score in test [7] and in test [10] were -0.316 and 0.109 (inactive), respectively.

Regarding `C#CCCCON=C1C[C@@H](O)[C@@H](O)[C@@H]2[C@@H]3C(=O)N(c4cccc(Oc5ccccc5)c4)C(=O)[C@@H]3CC[C@H]12`, the composite z-score in test [1] was 0.247; in [2] it was -0.936; in [3], -0.427; in [4], -1.13; in test [5], -0.446; in [6], -0.455. In addition, the composite z-score in test [8] is -0.275; in test [9], 0.272. The z-score in test [7] is 0.8; in [10], 0.134 (inactive).

`COc1cccc([C@H]2Oc3ccc(OC)cc3C(=NOC[C@@H](O)COCc3ccco3)[C@@H]2O)c1`: the composite z-score is 0.232 in test [1]; -1.3 in test [2]; 0.3 in test [3]; -2.19 in test [4]; -0.707 in [5]; -0.51 in [6]. The figures for the composite z-score in test [8] and in [9] were -0.488 and -0.418, respectively. In addition, the z-score in test [7] is -0.843; in test [10] it was -2.4 (inactive).

In the case of `CO[C@H]1COC(=O)CCC[C@@H](C)[C@H](OC)COC(=O)[C@@H](C)NC(=O)CC=C[C@@H]1C`, the composite z-score is -0.132 in [1]; -1.12 in test [2]; -0.154 in test [3]; -0.737 in [4]; 1.12 in [5]; 1.17 in test [6]. In addition, the values for the composite z-score in [8] and in test [9] were 1.42 and -0.878, respectively. In addition, the figures for the z-score in test [7] and in test [10] were -0.716 and 0.624 (inactive), respectively.

Take `CCOC(=O)CCN1C(=O)[C@H]2[C@H]3[C@H](O)[C@H](O)CC(=NOCC(C)C)[C@H]3CC[C@H]2C1=O`: the composite z-score is -0.0537 in test [1]; -0.204 in test [2]; -0.0454 in [3]; 0.416 in test [4]; -0.143 in [5]; -0.0435 in test [6]. Also, the composite z-score in test [8] is -0.0892; in [9], 0.293. Also, the z-score in test [7] is 0.46; in test [10] it was -0.562 (inactive).
